PubChem BioAssay (NCATS)
Activity calls are given as the source filed them.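 How the source made its calls: active means compounds whose dose series gives a full or clear partial fitted curve of increased nuclear translocation; inconclusive means weak partial curve or effect only at the top dose; inactive means no dose-dependent translocation response.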

molecular target: Glucocorticoid receptor (Homo sapiens) (UniProt P04150); experiment: GR-GFP Redistribution (AID 450); settings: U2OS GR-GFP nuclear translocation, laser cytometry, 2 h; series mostly up to 20.6 µM
Potency means the concentration at half of the fitted maximal effect.

Sequence of Glucocorticoid receptor (Homo sapiens) (P04150 whole entry, looked up): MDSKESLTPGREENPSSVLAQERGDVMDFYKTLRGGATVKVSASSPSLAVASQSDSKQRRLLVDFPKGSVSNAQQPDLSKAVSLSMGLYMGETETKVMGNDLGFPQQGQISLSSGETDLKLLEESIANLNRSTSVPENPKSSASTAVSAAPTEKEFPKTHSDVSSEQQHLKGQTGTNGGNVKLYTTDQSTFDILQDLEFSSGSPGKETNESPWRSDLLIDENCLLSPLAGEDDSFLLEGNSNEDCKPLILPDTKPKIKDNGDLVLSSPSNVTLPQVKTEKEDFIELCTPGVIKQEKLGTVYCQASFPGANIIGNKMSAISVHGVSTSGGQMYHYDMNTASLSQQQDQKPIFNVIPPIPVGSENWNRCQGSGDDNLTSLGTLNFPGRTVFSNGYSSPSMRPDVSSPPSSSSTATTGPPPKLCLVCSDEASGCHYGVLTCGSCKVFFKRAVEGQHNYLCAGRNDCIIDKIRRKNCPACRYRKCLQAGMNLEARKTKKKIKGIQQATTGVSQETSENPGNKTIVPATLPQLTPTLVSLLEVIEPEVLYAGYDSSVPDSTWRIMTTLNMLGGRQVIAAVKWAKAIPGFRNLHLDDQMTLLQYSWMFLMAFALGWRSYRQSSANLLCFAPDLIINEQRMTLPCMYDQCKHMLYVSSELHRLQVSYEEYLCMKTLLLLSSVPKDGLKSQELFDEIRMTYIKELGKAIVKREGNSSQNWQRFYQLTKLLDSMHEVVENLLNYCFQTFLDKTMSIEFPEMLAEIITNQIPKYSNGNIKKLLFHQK

Potency, inactive:
CCc1ccc(NC(=O)CSC2=C(C#N)C(c3ccc4c(c3)OCO4)CC(=O)N2)cc1 (stereo unspecified) > 20.6 µM, Cc1cc(=O)oc2c(CN3CCCCC3)c(O)c(Cl)cc12 > 20.6 µM, c1ccc2c(c1)[nH]c1c(N3CCC4(CC3)OCCO4)ncnc12 > 20.6 µM, C=C(Br)CN1CCN(CC(=C)Br)CC1 > 20.6 µM, N#Cc1c(N)nc(SCC(=O)NCc2ccc3c(c2)OCO3)c(C#N)c1-c1cccs1 > 20.6 µM, CCCCOc1cccc(-c2nnc(N)s2)c1 > 20.6 µM, CC1(C(=O)CSc2ncn[nH]2)CCC(=O)O1 (stereo unspecified) > 20.6 µM, O=C(CC(c1ccccc1)c1ccco1)N1CCOCC1 (stereo unspecified) > 20.6 µM, CCn1cc(C(=O)NCc2ccccn2)c(=O)c2cc(F)c(N3CCN(C)CC3)cc21 > 20.6 µM, NC(=O)CSc1c[nH]c2ccccc12 > 20.6 µM, CC1(C)Cc2c(C#N)c(NCCc3ccccc3)nc(-c3ccco3)c2CO1 > 20.6 µM, Cc1cc(=O)oc(C)c1C(=O)NCC(C)NC(=O)c1c(C)cc(=O)oc1C (stereo unspecified) > 20.6 µM, CN(CCCCCC(=O)/C=N/O)Cc1ccccc1 > 20.6 µM, CCCCc1nc(NCCNC(=O)c2ccco2)c(C#N)c2c1CSC(C)(C)C2 > 20.6 µM, COc1ccc(C(CC(=O)N2CCOCC2)C(C)C)cc1 (stereo unspecified) > 20.6 µM, CSc1nc2sc3c(c2c2nnnn12)CCC3 > 20.6 µM
